Compound activity (PubChem)
Most compounds without a hit are left out; they make up all but 3.8% or so of the library.
ATXN2 expr inh – inhibitors of ATXN2 expression; HEK-293 ATXN2-luciferase reporter, luminescence, 24 h; Potency, µM (titrated, usually from 57 µM), without a hit: top-dose activity change, negative = inhibition, actives largely listed as inhibitors; hit rate 0.72% among 360,000; AID 1745845; also: % is scaled to controls: 0 for no effect and ±100 for the full control effect; nearly all actives have a fitted effect of over 55% in size
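ATXN2-luciferase reporter cells (luciferase flanked by upstream and downstream ATXN2 gene portions) were treated 24 h at 37 °C with compounds at up to 57 uM. SteadyGlo luminescence gave expression; GF-AFC fluorescence gave viability.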
Nrf2 inh – inhibitors of Nrf2 signaling; A549 ARE-Fluc reporter, luciferase luminescence, 18-24 h; Potency, µM (titrated, usually from 46 µM), inactives show at the top dose activity change, negative = inhibition, hits mostly inhibitors; hit rate 2.1% among 360,000; also: % is scaled to controls: 0 for no effect and ±100 for the full control effect; nearly all actives have a fitted effect of over 60% in size
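In this cell-based qHTS, ARE-driven firefly luciferase in A549 cells reports Nrf2 activity; the luminescent signal after BugLite lysis is the measured value, with a prior CellTiter-Fluor read for cell health.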
A549 tox – counter-screen for Nrf2 inhibitors: cytotoxicity in A549 cells. A549 ARE-Fluc cells, CellTiter-Fluor viability, 18-24 h. hit rate 0.16% among 390,000. AID 504648. Potency, µM (top dose mostly 46 µM), without a hit: at the highest dose activity change, negative = cytotoxicity, actives largely listed as inhibitors; also: % is scaled to controls: 0 for no effect and ±100 for the full control effect
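Cytotoxicity counterscreen: CellTiter-Fluor fluorescence was measured in A549 ARE_Fluc cells after 18-24 h of compound exposure in a concentration series. The subsequent BugLite luminescent read reports ARE-luciferase activity.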
S2 tox – reduces viability in counter-screen for ATXN expression inhibitors | S2 cells (HEK-293 line with an ATXN2-luciferase reporter) viability, CellTiter-Fluor protease fluorescence, 24 h | AID 651635 | hit rate 0.49% among 400,000 | Potency, µM (titrated, usually from 56.7 µM), hits mostly cytotoxic; also: nearly all actives have a fitted effect of over 40% in size
HepG2 tox – counter-screen for TGF-b inhibitors: cytotoxicity in HepG2 cells; HepG2 CAGA-GFP viability, ATP luminescence, 18 h; Potency, µM (top dose mostly 46.1 µM), without a hit: at the highest dose activity change, negative = cytotoxicity, hits mostly cytotoxic; hit rate 0.76% among 410,000; AID 588856
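CellTiter-Glo luminescence gave cytotoxicity after 18 hours at 37 degrees C. The cells were HepG2 CAGA-GFP in 1% FBS DMEM, stimulated with 500 pg/mL TGF-beta after compound addition. %Activity was normalised to no-cell wells (complete cell-killing) and DMSO (no toxicity), and curves were fitted and classified.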
TGFb SMAD3 inh – blocks TGF-b signaling; HepG2 CAGA-GFP TGF-b/SMAD3 reporter, GFP fluorescence, 18 h; TGF-beta stimulated, 500 pg/mL final; Potency, µM (series often up to 46.1 µM), for the others: at the top dose activity, negative = inhibition, usual class: inhibitors; hit rate 1.2% among 410,000; also: % is scaled to controls: 0 for no effect and ±100 for the full control effect; nearly all actives have a fitted effect of over 65% in size
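Per well, imaged GFP fluorescence of HEPG2 CAGA-GFP cells gives the signal; cells get compound, then TGF-beta (500 pg/mL final), 18 h at 37 degrees C; %Activity versus -TGF-beta and +DMSO controls.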
Active calls of the source: *; i = inactive; ? = inconclusive; . = no result given; ! = not confirmed by another sample; [ ] = dose if it differs, or a comment. Calls follow the shape of the dose curve; as a rule, active = well fitted curve in the direction sought with a large enough effect; inconclusive = small, poorly fitted or top-dose-only effect, or another doubt; inactive = no such curve, though single readings can be large; an effect the other way counts as inactive or inconclusive. Potency is read from the fitted curve at half-maximal effect.

SMILES	ATXN2 expr inh	Nrf2 inh	A549 tox	S2 tox	HepG2 tox	TGFb SMAD3 inh
CCOc1ccc(CNC(=O)Cn2ncc3c(=O)oc4ccc(C)cc4c32)cc1	.	-15.1%	0.2%	.	-5.4%	-0.9%
Cc1cc(C)cc(Oc2coc3cc(O)ccc3c2=O)c1	5.7%	?	-2.7%	i	-7.7%	-10.8%
Cc1nc2cc(-c3ccccc3)nn2c(C)c1CCC(=O)NCc1cccc(Cl)c1	-3.8%	?	-12.5%	i	-26.1%	?
O=C(CSc1nc2cc(Cl)ccc2s1)NCC1CCCO1 (stereo not drawn)	3.6%	11.6µM*	-10.4%	i	-15.8%	0.8%
FC(F)(F)c1cc(-c2ccco2)nc(-n2cnc3ccccc32)n1	?	.	8.4%	i	-10.6%	-2.4%
O=C(Nc1ccc(F)cc1)Nc1ccc2snnc2c1	?	23.1µM*	-23.5%	i	-40.7%	?
Cc1cc(=O)oc2c3c(cc(OCC(=O)NCC4CCC(C(=O)O)CC4)c12)OC(C)(C)CC3 (stereo not drawn)	2.5%	5.7%	-4.5%	i	-0.1%	6.7%
Cc1cc(C)c(NC(=O)C2CCN(C(=O)N3CCOc4ccccc43)CC2)c(C)c1	.	?	8.5%	.	-26.6%	?
Cc1cc2c(s1)c1cnn(Cc3c(F)cccc3C(F)(F)F)c(=O)c1n2C	.	15.0%	3.1%	.	.	.
Cc1ccc(Cl)cc1N(C)C(=O)c1cc2ccc3cccnc3c2[nH]1	.	-14.1%	-3.7%	.	12.6µM*	11.2µM*
Cc1cc(/C=N/n2c(COc3ccccc3C)nc3ccccc3c2=O)c(O)c([N+](=O)[O-])c1	?	8.2µM*	?	?	-0.5%	-14.8%
CCn1ncc(C2=NOC(C(=O)Nc3cnn(C45CC6CC(CC(C6)C4)C5)c3)C2)c1C (stereo not drawn)	28.2µM*	.	1.4%	?	5.7%	-13.1%
CC(C)NC(=O)c1ccc2sc([C@H]3C[C@H](O)[C@@H](CO)O3)nc2c1	9.0%	.	.	i	-12.6%	0.7%
Cc1nn(C(=O)c2ccccc2)c(C)c1Sc1ccc(Cl)cc1	25.1µM*	-23.6%	5.2%	28.2µM*	-50.4%	?
CC1=Nc2cc(C(=O)NCCN3CCOCC3)ccc2Sc2c(C)ccc(C)c21	.	-12.7%	-0.4%	i	-62.1%	15.8µM*
CCCc1cc(=O)oc2c3c(cc(OCC(=O)NCc4ccncc4)c12)OC(C)(C)CC3	-23.2%	11.6µM*	?	i	-27.4%	-2.1%
O=C(CCN1C(=O)S/C(=C\c2ccccc2)C1=O)N1CCCCC1	28.9%	?	1.1%	i	-11.2%	1.0%
O=C(Nc1cccnc1)c1ccc(Cl)c(S(=O)(=O)N2CCc3ccccc32)c1	-18.2%	?	2.0%	i	3.55µM*	-30.6%
CC1=C(C(=O)N(C(C)C)C(C)C)CC(CC(=O)NC2CCCCC2)C(=O)N1Cc1ccc(F)cc1 (stereo not drawn)	0.4%	.	.	i	-13.3%	?
Cn1c(SCc2ccc(C(C)(C)C)cc2)nnc1C1COc2ccccc2O1 (stereo not drawn)	?	?	10.3%	i	-2.4%	22.4µM*
Cc1ccc(-c2[nH]ncc2/C=N/n2c(COc3ccccc3C)nc3ccccc3c2=O)cc1	28.2µM*	?	?	.	5.62µM*	12.6µM*
O=C(NCc1cccs1)C(=O)NCC(c1ccco1)N1CCN(c2ccc(F)cc2)CC1 (stereo not drawn)	-24.5%	14.6µM*	-18.5%	i	-8.3%	-28.0%
CCc1cc(SC#N)cc(C)c1NC(=O)CCl	?	?	?	?	-88.0%	7.08µM*
O=C(O)c1ccc(-c2nc(-c3ccccc3)c(-c3cccs3)[nH]2)cc1	-1.6%	-15.4%	-7.7%	i	-0.8%	4.8%
C=CCC1CCCC(=O)N2CC[C@H](O)C12 (stereo partly drawn)	-0.8%	-2.6%	0.6%	i	22.8%	5.5%
SMILES	ATXN2 expr inh	Nrf2 inh	A549 tox	S2 tox	HepG2 tox	TGFb SMAD3 inh
CCCOc1ccc(C(=O)Nc2ccc(Cl)c(-c3nc4ncccc4o3)c2)cc1	-3.4%	?	-5.1%	i	-8.2%	4.6%
O=C(Nc1ccc(N2CCOCC2)c(Cl)c1)c1c(F)c(F)c(F)c(F)c1F	12.6µM*	?	-7.8%	i	-0.3%	-3.8%
CCOC(=O)c1sc(NC(=O)c2ccncc2)c(C#N)c1C	-0.9%	23.1µM*	?	?	-32.8%	?
COc1ccc(C2/C=C\CN([S+](=O)([O-])c3ccc4ccccc4c3)C(C)C(=O)N2Cc2ccc(F)cc2)cc1 (stereo not drawn)	.	-6.4%	-1.1%	.	-0.5%	-11.3%
Cn1nnnc1Sc1ncnc2scc(-c3ccc([N+](=O)[O-])cc3)c12	7.08µM*	18.4µM*	?	15.8µM*	-102.7%	12.6µM*
O=C(CN1C(=O)COc2ccc(S(=O)(=O)N3CCCC3)cc21)N1CCN(c2ccccc2)CC1	.	17.1%	-5.5%	.	-8.2%	-6.7%
Cn1nc([N+](=O)[O-])c(C(C#N)c2ccccn2)c(Cl)c1=O (stereo not drawn)	.	11.6µM*	?	?	12.6µM*	?
Cc1ccc(-c2nc(CS(=O)(=O)CC(=O)NC(C)CCc3ccccc3)c(C)o2)cc1 (stereo not drawn)	.	?	-12.2%	.	-61.5%	11.2µM*
C/C(Cn1nnc([N+](=O)[O-])n1)=N\NC(=O)c1ccccc1	-15.3%	-12.3%	-10.8%	?	-48.6%	11.2µM*
CCCCN(CCCC)S(=O)(=O)c1ccc2oc(C(=O)NCc3ccc(C)cc3)c(C)c2c1	1.8%	.	-0.6%	i	-31.3%	-2.4%
CCn1c(COc2c(C)cccc2C)nnc1SCC(=O)N1CCN(c2ccccc2)CC1	?	18.4µM*	?	i	-4.1%	?
O=C(Nc1ccc(-c2nc3ccccc3[nH]2)cc1)c1ccco1	85.6%	?	-15.9%	i	-36.8%	-7.6%
CCOc1ccccc1N1CC(c2nc3ccccc3n2CCCCOc2ccccc2)CC1=O (stereo not drawn)	-7.3%	?	?	i	-1.0%	?
COc1cc(NC(=O)c2cnc(N)s2)cc(C(=O)Nc2cccc(C(F)(F)F)c2)c1	-5.1%	-5.9%	-15.7%	35.5µM*!	-61.8%	?
CCN(CC)c1ccc2nc3ccccc3[n+](CC)c2c1	?	9.2µM*	8.2µM*	8.91µM*	-62.0%	?
COc1ccccc1OCCCn1c(C2CC(=O)N(c3ccc(F)cc3)C2)nc2ccccc21 (stereo not drawn)	4.8%	15.5%	0.1%	i	-6.0%	?
